Measured values reported in PubChem BioAssay AID624483 (NMMLSC, 2012).
The whole screen tested about 360,000 compounds, of which about 11,000 (3.1%) were called active. Not shown: some 2% with an inconclusive outcome. Many of the other results were omitted from the sample, so actives are more common in it than they were. Values without a mark were called inactive. Rule as the data show it: active = fluorescence intensity above about 16000; inconclusive = no clear call, values can overlap the other calls; inactive = below that.

Assay: compound fluorescence in toxin protease inhibitor counterscreen, primary screen, artefact control for toxin protease inhibitor project, biochemical, multiplex microsphere, HTS (AID 624483)
Details: compound autofluorescence counterscreen, microsphere flow cytometry; active compounds read high

SMILES	fluorescence intensity
CCCS(=O)(=O)NC(=O)C1(C)CCCN(C(=O)c2ccnc(Cl)c2)C1 (stereo unspecified)	3780
Cc1cc(C)cc(Oc2nc3c(C)cccn3c(=O)c2/C=C(\C#N)C(=O)NC2CCS(=O)(=O)C2)c1 (stereo unspecified)	2120
C=CCOc1ccccc1/C=N/NC(=O)Cc1ccccc1	4140
O=C(Nc1ccc2c(c1)OCCO2)C(C1CC1)N1CCC(Cc2ccccc2)CC1 (stereo unspecified)	5440
CCOC(=O)c1cc2cc(OC)ccc2n1C1CCN(C)CC1	5150
COC(=O)C1=C(C(=O)c2ccc(C)cc2)C(c2ccccc2)n2nnnc2N1 (stereo unspecified)	2650
COc1ccc(NC(=O)CN2C(=O)COc3ccc(S(=O)(=O)N4CCOCC4)cc32)cc1	4800
Brc1ccc2nc(-c3ccccc3)c(Cc3ccccc3)n2c1	6060
CCN(CC(=O)Nc1ccc(OC)cc1)C(=O)c1ccc(Cl)c(S(=O)(=O)N2CCCC2)c1	3470
CCCCOC(=O)NCN1C(=O)C2C3C=CC(C3)C2C1=O (stereo unspecified)	3370
CCN(CC)CCN(C)C(c1ccnc2ccccc12)c1nnnn1-c1ccc2c(c1)OCCO2 (stereo unspecified)	4670
CN(C)CCN(Cc1ccccc1)S(=O)(=O)c1csc(C(N)=O)c1	5470
CCCCCCCCN1C(=O)[C@H](CC(=O)NCC23CC4CC(CC(C4)C2)C3)C[C@@]2(C(=O)OC)CCCCC=C12	5660
CC(C)OC(=O)C(C#N)c1nc2ccccc2nc1N1CCN(Cc2ccccc2)CC1 (stereo unspecified)	2960
O=C(NC(c1ccc(Cl)cc1)c1cnccn1)C1CCN(Cc2ccc(Cl)cc2)CC1 (stereo unspecified)	4620
Nc1nc(SC23CC4CC(CC(C4)C2)C3)ns1	3930
Cc1ccc(S(=O)(=O)N(C)C2(C)CCS(=O)(=O)C2)cc1 (stereo unspecified)	21400 (active)
CCN(CC)CC1(O)CCN(C(=O)c2ccc(Cl)c(Cl)c2)CC1	4500
CCCCN(C=O)c1c(CC)nc2c(OCCC3CCCCC3)cccn12	3460
O=C(NCc1nnnn1-c1ccc(Cl)cc1)c1ccc([N+](=O)[O-])o1	3830
COC(=O)/C(NC(C)=O)=C(\C)c1ccc(Cl)cc1	17300 (active)
Cc1ccc(S(=O)(=O)NCCC(=O)NCc2ccc(Cl)cc2)cc1C	4140
CCCCN(C1CCS(=O)(=O)C1)S(=O)(=O)c1ccc(C(C)C)cc1 (stereo unspecified)	5460

SMILES	fluorescence intensity
O=C(CSc1nc2cccc(F)c2c(=O)n1-c1ccccc1)Nc1ccc2c(c1)CCC2	4620
COc1ccc([N+](=O)[O-])cc1N(CC(O)Cn1nnc2ccccc21)S(=O)(=O)c1ccc(C)cc1 (stereo unspecified)	17900 (active)
C/C=C/C(=O)Nc1ccc(N2CCN(c3ccc(C(F)(F)F)cn3)CC2)nc1	5380
O=C(Nc1nnc([C@H]2C[C@H](O)[C@@H](CO)O2)s1)c1cccc(Cl)c1	3090
COc1cccc(NC(=O)CCc2nnc3ccc(N4CCC(C)CC4)nn23)c1	5600
CCOC(=O)C1=C(CSc2nccn2C)NC(=O)NC1c1ccc(OC)cc1 (stereo unspecified)	24300 (active)
COc1ccc(Br)cc1CN(C)C(=O)C1CC(=O)N(C2CCCC2)C1 (stereo unspecified)	3870
CC(C)(C)NC(=O)COc1ccc(CNc2ccc3[nH]c(=O)[nH]c3c2)cc1	22600 (active)
CC(=O)Nc1cccc(NC(=O)CSc2nccn2Cc2ccc(F)cc2)c1	6150
CCOCC(=O)NCc1ccc2c(c1)cc(C)n2C	4110
CCCCn1nnnc1C(c1cccc(OC)c1OC)N1CCN(C/C=C/c2ccccc2)CC1 (stereo unspecified)	5960
O=C(NN=Cc1ccccc1O)C(=O)NN=Cc1ccccc1O	3880
COc1ccc(Cl)cc1S(=O)(=O)Nc1cccc(C(=O)O)c1	22100 (active)
O=C(NCCCN1CCOCC1)C1CCCN(S(=O)(=O)N2CCCCC2)C1 (stereo unspecified)	5550
CC1(C(=O)NS(=O)(=O)Cc2cccc(Cl)c2)CCN1C(=O)Cc1ccccc1 (stereo unspecified)	3480
CCOC(=O)N1CCC(NC(=O)Cc2cn(C)c3ccccc23)CC1	2810
CC(=O)Nc1cc(-c2ccccc2N(C)C)cn2c(-c3ccc(F)c(Cl)c3)cnc12	3420
O=C(NC1CCCC1)C(c1ccco1)N(C(=O)c1csnn1)c1ccccc1 (stereo unspecified)	3410
Cc1ccccc1-n1c(C)cc(/C=C2\NC(=O)NC2=O)c1C	17400 (active)
Cc1cccc(-n2c(N)c(C(=O)N3CCN(C)CC3)sc2=S)c1	2920
Cc1ccccc1-c1ccc(Nc2ccc(C(=O)N3CCOCC3)cc2)nn1	16400 (active)
Cc1ccc(C(=O)O)cc1S(=O)(=O)NCC1CCCO1 (stereo unspecified)	8490
CCOC(=O)CSc1nc2c(sc(=S)n2CCc2ccccc2)c(=O)n1Cc1ccco1	16400 (active)

SMILES	fluorescence intensity
CCOC(=O)N(C)c1c(CC)nc2c(OCc3ccccc3C(=O)OC)cccn12	3540
O/N=C(\C[n+]1ccccc1)c1ccc(Br)cc1	3050
CCOC(=O)N1CCC(Nc2c(NCCN3CCN(c4cccc(Cl)c4)CC3)c(=O)c2=O)CC1	4590
C/C(=N\O)C1(C)N(O)C(C)(C)C(c2ccc(Br)cc2)=[N+]1[O-] (stereo unspecified)	25600 (active)
C/C(=N\NS(=O)(=O)c1ccccc1)c1c(O)cc(C)oc1=O	5910
COc1ccc(-c2coc3c(C(=O)NC(C)C)cccc23)c(C)c1	3850
CC(C)(C)NC(=O)c1cc(NC(=O)c2ccco2)cc(NC(=O)c2ccco2)c1	3040
COc1ccccc1-c1cc(NC(C)=O)c2ncc(-c3ccc(F)cc3)n2c1	3190
CC(C)Nc1nc(NCCOc2ccccc2Cl)c2sccc2n1	4090
COCc1nc2ccccc2n1Cc1ccccc1Br	20400 (active)
COC(=O)c1ccc(OCC(=O)NC(C)(C)C)cc1	2670
O=C(c1cc(COc2ccc(F)cc2F)on1)N1CCOCC1	6230
O=C(COC(=O)Cc1ccc(Br)cc1)Nc1ccc(N2CCOCC2)cc1	8590
Cc1ccc(S(=O)(=O)N(C)c2ccc(C(=O)NCC3(N(C)C)CCCCC3)cc2)cc1	5740
COc1cccc(N(CC(=O)NC2CCCC2)C(=O)CCCC(=O)Nc2ccccn2)c1	6270
O=C(NCc1ccco1)c1cc2sccc2n1Cc1ccc(F)cc1	20800 (active)
CCOC(=O)C1=C(C)NC(C)=C(C(=O)OCC)C1C1=COCCO1	5040
COc1cccc(C(=O)NNC(=O)c2ccccc2Br)c1	16700 (active)
CCOc1cc(C)c(Cl)cc1S(=O)(=O)n1nnc2ccccc21	10500
O=C(c1ccccc1)c1cc(-c2ccccn2)c(N2CCOCC2)s1	25300 (active)
O=C(C1CC(=O)N(C2CCCCC2)C1)N1CCN(c2ccccc2)CC1 (stereo unspecified)	5000
Cc1cc(=O)oc2c1ccc1ccccc12	3640
c1ccc2c(C[n+]3csc4ccccc43)cccc2c1	24500 (active)

SMILES	fluorescence intensity
CCNC(=O)NC(=O)C(C)OC(=O)c1cc(S(=O)(=O)N2CCCCCC2)ccc1OC (stereo unspecified)	3480
CCn1c(SCC(=O)Nc2cc(C)c(Cl)cc2OC)nnc1-c1ccco1	5870
CCOc1ccccc1C1C(C(=O)OC)=CN(C)C=C1C(=O)OC	19700 (active)
CCSc1ccccc1C(=O)NCc1ccc(OC)cc1	24300 (active)
CC(=O)N(O)CCCCCNC(=O)CCC(=O)N(O)CCCCCNC(=O)CCC(=O)N(O)CCCCCNC(=O)CCC(=O)O	3470
NC(=O)Cc1ccc2sc(-c3ccccc3)nc2c1	2610
Oc1ccc(-n2nnnc2SCc2c(F)cccc2Cl)cc1	3260
Cc1cccnc1C(NC(=O)C1CCN(Cc2ccc(Cl)c(Cl)c2)CC1)c1ccc(Cl)cc1 (stereo unspecified)	3480
CCOc1ccc(Cl)cc1-c1cc(C(=O)NCc2cccs2)[nH]n1	3900
CCc1nc2c(OCCC3CCCCC3)cccn2c1N(C)C(=O)c1ccco1	3130
CC(C)NC(=O)N1Cc2cc(C(=O)NCC(F)(F)F)nc(-c3cccc(-c4cc5ccccc5o4)c3)c2[C@@H]1CCO	6410
CCn1c(SCC(=O)NC2CC2)nnc1-c1ccncc1	4270
Cc1cccc(NC(=S)N2CCC(O)CC2)c1C	4400
CCOc1ccccc1N1C(=O)CC(Sc2nccc(C)n2)C1=O (stereo unspecified)	4180
C#Cc1cc(N2CCN(C(=O)c3ccoc3)CC2)n2nc(-c3cccc(Cl)c3)cc2n1	4220
CCc1ccc2nc(Nc3ncc(C(C)=O)c(C)n3)nc(C)c2c1	3620
O=C(COc1ccc(-c2ccccc2)cc1)NN=C1CCCC1	4340
COc1ccc(CCCNC(=O)C2Cc3c(-c4cccc(C(N)=O)c4)ccnc3O2)cc1 (stereo unspecified)	3760
COc1ccc(C(=O)NCCc2ccc(S(N)(=O)=O)cc2)cc1OC	17500 (active)
O=C(Nc1c(-c2ccccc2)nc2c(Br)cc(Br)cn12)c1ccco1	3100
CCn1c(SCC(=O)Nc2cc(C)ccc2C)nnc1-c1cnccn1	4580
Cc1ccc(C(=O)Nc2sc(Cc3ccc4c(c3)OCO4)c(C)c2C(N)=O)cc1	5510
